In the supplement of paper PMC6555819:

Columns and labels:
Test in all cases: PBM binding z-score (relative to random genomic background probes); higher = stronger binding; sequences stand for … in GC…GCGATTGACAGCGTAGAATGAAGG
[1] = tested on: RARb homodimer (NR concentration 270 nM)
Summary of the method: (§1)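 Binding buffer was PBS pH 7.4 with 2% milk, 0.02% Triton X-100, 1 mM DTT, 0.2 mg/mL BSA and 0.4 mg/ml salmon testes DNA. In it, ligand-free nuclear receptor dimers were incubated 1 h on custom Agilent 4×180K protein-binding microarrays carrying double-stranded probes. Antibodies against each partner (one per run) detected binding, and z-scores were calculated against random background probes after regression normalization of scanned fluorescence.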

[2] = tested on: RARg:RXRa (NR concentration 270 nM, RXRa partner concentration 90 nM)
Summary of the method: as §1

[3] = tested on: RARg homodimer (NR concentration 270 nM)
Summary of the method: as §1

[4] = tested on: RXRa DBDmut IVT, anti-RXR (DBD mutation: RXRa K156A/R161A, NR concentration 90 nM)
Summary of the method: as §1

[5] = tested on: RXRa homodimer (NR concentration 180 nM)
Summary of the method: as §1

[6] = tested on: THRa:RXRa (NR concentration 90 nM, RXRa partner concentration 90 nM)
Summary of the method: as §1

[7] = tested on: THRa homodimer (NR concentration 90 nM)
Summary of the method: as §1

[8] = tested on: VDR homodimer (NR concentration 270 nM)
Summary of the method: as §1

Sequence	PBM binding z-score [1]	PBM binding z-score [2]	PBM binding z-score [3]	PBM binding z-score [4]	PBM binding z-score [5]	PBM binding z-score [6]	PBM binding z-score [7]	PBM binding z-score [8]
AGTCAAAGTTCATCTAGGGAACGTAAGATATGCT	3.82	5.57	6.19	4.67	4.53	2.92	-0.658	4.63
CGTCAAAGTTCAACCAAGGTAACGTAAAGCACGC	4.13	5.85	6.21	4.5	4.98	5.14	1.18	4.3
CAAACTAGGTCTAAGGTCAAAGTCGAGCCAACCA	4.24	4.86	4.08	2.51	5.24	4.1	4.5	3.63
CCTTGCGGGTCAAGGTTATAGCACGGGTGGTACG	3.04	4.37	4.11	0.089	4.68	3	0.776	1.01
CGAACTAGGTCAGAACAAGACAGTGAAGGATGAT	1.79	2.37	3.15	0.577	1.31	1.32	0.101	0.237
CCTACTGGGCCAAAGCTCATTGATTCCAATGCTC	-0.417	-0.161	-0.172	-0.0907	-0.521	-0.58	-0.358	-0.874
ATCTTTAGGTAAAGTTCAGTGAAAGATCGATAGA	2.48	1.99	2.45	1.71	1.15	1.52	0.0896	1.95
TTACCAAGGTGAAAAGTCGTTGATGCACGCCTTG	0.298	0.676	0.264	-0.185	1.15	1.37	0.0466	-0.327
GGAACGAGGGCACTCGAGTTGATAGCATGGCGAT	0.585	0.902	1.45	2.21	0.67	2.41	-0.47	1.75
GGAACGAGGGAAAAGTTGATAGCATCTGTCGACG	-0.745	-0.112	0.0748	-0.319	-0.0103	-0.553	-1.15	-0.433
AGAATGAGGTTCCCAAAGATCAGGGAAACGCTTG	-0.864	0.141	0.123	-0.649	0.474	0.218	-0.623	-0.39
ATACCAAGGTGAACGTGAGGTCGTTGATACTAAC	2.68	3.63	1.98	1.19	2.68	4.11	3.14	3.61
CCAACTAGGTCACAGAGGTCAAAGTCCGTGCGTA	5.91	7.44	8.06	3.39	7.77	4.66	3.24	6.85
GTAACGAGGGCAAGTTGATAGCAGAGTTTGATGG	1.71	1.66	1.86	2.07	0.851	1.36	0.0846	2.23
CCTACTGGGCCACGAAAGGTCATTGGTTCAGTGA	4.95	4.88	4.56	0.546	5.25	3.8	1.18	3.08
AGAACGAGGACAATGAGTTGATAGCACGGGTGGC	0.202	0.444	1.06	1.31	0.454	2.19	1.15	2.33
CAAACTAGGTCCAGGTCAAAGTCGGTTTGTGCCA	3.03	2.6	2.27	1.62	2.37	3.31	2.79	2.49
CATACAGGGTCAGCTAGGCTAGAGTAGGGACGGC	3.04	4.09	4.3	1.33	3.94	2.84	1.02	1.04
CATACAGGGTCAGCTAGGCCAGTGTAGGGACGGC	3.34	4.2	4.67	1.57	3.89	3.07	0.856	1.07

Sequence	PBM binding z-score [1]	PBM binding z-score [2]	PBM binding z-score [3]	PBM binding z-score [4]	PBM binding z-score [5]	PBM binding z-score [6]	PBM binding z-score [7]	PBM binding z-score [8]
TAGCCTAGGTCATTCAGGGGCCAGTATAGAAAGC	3.29	6.13	4.44	1.6	2.84	3.45	0.509	1.32
ACTACTAGTTGACTTAGGGCAACCGATACGACGC	0.824	0.463	0.625	0.495	0.508	1.32	0.683	0.273
TCGAGTAGGTTGCCAATGGGGCATTCAGCTTTCT	-0.36	-0.509	-0.841	0.244	-0.482	-0.51	-0.951	-0.846
CCTACTGGGCCAAAAAAGTCATTGATGCCGATAA	-0.0259	-0.155	0.0325	-0.134	-0.184	-0.184	-0.612	-0.687
ACTCGGAGGCCAAAGGTCAGAGCTACGCCAGTGA	4.54	6.25	4.8	0.776	6.62	3.06	-0.031	0.616
TCGAGTAGGTTAGGGGCATTCTGAATGGCGTCGA	0.656	0.0827	0.00279	0.628	0.386	0.627	-0.0336	0.572
ATCTCTAGGTAACCAAGTTCCGTGAATGCCGAAC	-0.23	0.14	0.215	0.0901	0.217	0.694	0.462	-0.111
CCTAGCAGGCCAATCTGTGTCACTCAAGGCTTGA	0.114	-0.172	0.279	0.249	-0.389	0.791	-0.64	-0.327
CGTAAAAGTTCAACTAAGGTAACGTAAAGCACGC	3.88	5.28	6.11	4.41	4.42	5.35	1.75	3.84
GCTGCTAGGTCAGGTTGGTCAGATAACGGGTACG	2.53	2.71	3.5	0.652	1.12	1.84	0.684	1.02
CGTCAAAGTTCAAGGTATCGTAACAGAAAGCAGC	3.49	4.96	5.95	4.18	3.95	1.94	-0.0941	3.17
ATCTCTATGTAACCAAGTTCAGTGAATGCCGAAC	1.28	0.518	0.659	0.924	0.314	0.659	0.156	2.31
TCTGCTAGGTCAACGATGGTCAGCTAGTCTGCTA	3.54	3.9	4.61	0.638	2.5	3.16	0.617	-0.544
TTACCAAGGTGAGCTGACGTCGTTGATCCAACTC	-0.0202	0.00493	0.0726	-0.698	0.32	0.839	-0.28	-1.04
TCTTGTATATCAACAGGAGGTTAAGAAAGATCGA	0.861	0.722	0.592	0.943	1.25	1.18	0.039	0.491
GCTCGGAGGATAAGGTCAGAGCTTTGTCCGTAGA	3.31	2.92	3.06	0.342	2.71	3.33	2.82	0.184
CCAGCTAGGTCATGGTCAGCTAATCTACAGTATG	3.2	3.81	4.16	1.61	2.86	2.8	1.25	0.247
GCATACAGGTGAAACGCAGGTAACTCAGGGTGGC	0.299	1.03	0.276	-0.217	0.854	1.42	-0.151	-0.463
GCTTATGGGTCAAAGGTTATAGCATGAATAGAAT	3.09	6.53	4.48	2.11	9.21	3.41	-0.168	1.13

Sequence	PBM binding z-score [1]	PBM binding z-score [2]	PBM binding z-score [3]	PBM binding z-score [4]	PBM binding z-score [5]	PBM binding z-score [6]	PBM binding z-score [7]	PBM binding z-score [8]
ATCTCTAGGTGACAAGTTCAGTGAAAGAGAGGAC	2.34	2.03	1.82	0.449	1.09	1.71	0.652	2.05
GCTGCTAGGTCAACTGATCGTCAGCTAAAGCTCG	3.16	4.5	5.79	1.38	2.8	2.73	0.546	-0.532
TCCAGTTGGTCAAAGGTCACACACTCGAAATGCG	4.95	7.17	6.07	2.25	7.96	4.08	2.47	2.99
ATCGATAGGTCGAAGGTGAGTATACCCACCCGAA	0.922	2.06	1.56	-0.262	2.36	0.837	-0.266	-0.3
ACAGACAGGTGATGAAGGTAACTGAGGCTATCAT	0.244	0.321	0.603	-0.383	0.305	1.33	-0.0787	-0.259
TCTTGTAGAGCAACAGGAGGTTAAGAAAGATCGA	0.136	0.269	0.0354	0.0247	0.479	0.705	-0.732	-0.241
CCTACTGGGCCATCAGGTCATTGATATCAACGTT	2.73	2.15	2.21	0.377	1.17	3.14	3.21	1.66
TCGACTAGGTTAGGGGCATTCAGAATGGCGTCGA	0.889	0.355	0.408	0.884	0.798	1.03	0.253	0.473
TCGAGTGGGTTAGTCGGGGCATTCAGCCAACATA	0.697	-0.203	-0.276	0.51	-0.199	1.18	0.456	0.85
TCGAGTAGGTTACCAATGGGGGATTCAGCTTTCT	0.472	1.09	0.478	0.789	0.767	0.805	0.162	-0.0448
CGAACTAGGTCATTAACAGGACAGTGAATAGTAA	2.34	4.13	4.05	2.35	2.29	2.76	0.884	1.15
CGAAGTAGGTCATTGACAGGACAGTGAATAGTAA	2.74	4.83	4.36	2.27	2.94	2.64	0.373	1.07
CCTTACGGGTCACTCCAGATTATAGCATCGGAGT	2.58	4.16	3.98	1.28	3.98	2.65	0.098	1.39
TCTTGAAGATCAGCAGGTTAAGAAAGCTGGCCAA	-0.114	-0.154	-0.281	0.572	0.316	-0.00481	-1.05	-0.317
CCTAGTAGGTCAAGGTCACACACGCTATAGGTAC	5.28	6.17	7.17	2.82	6.23	4.3	4.17	3.86
CGACCAAGGTGAACAAGGTCGTTGATTACTATTC	2.12	1.92	1.56	0.907	2.13	3.35	1.68	1.82
CCTGCTAGGTCATGGTCCGCTAATCTACAGTATG	2.55	3.73	4.05	1.74	2.66	2.86	1.1	0.414
CGTCCAAGGTCAATGCTAGGTCAATGAAAGCATT	5.08	7.66	6.89	3.4	5.18	4.57	3.59	3.48
GCGTACGGGTCAAAGGTTATAGCATGAATAGAAT	3.14	6.99	4.57	1.83	9.61	3.78	-0.479	1.08
